Here are results for 8 compounds from PubChem BioAssay (Tox21).

Assay [1] is described as follows: qHTS assay to identify small molecule agonists of the estrogen receptor alpha (ER-alpha) signaling pathway in the presence of an antagonist - cell viability counter screen (AID 1259386).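 Note: series mostly up to about 92 µM; cells exposed to compounds for 22 h at 37 °C before the viability read; nearly all actives have a fitted effect of over 30% in size.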 The method, boiled down:
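Read-out: CellTiter-Fluor fluorescence after 1hr reagent incubation, measured in the same wells as the luciferase readout. VM7Luc4E2 cells were exposed to 15 compound concentrations with 10.0nM ICI-182,780 for 22hr at 37C.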
(qHTS replaces the single test concentration by a dilution series.)

The target of assay [2] is Progesterone receptor (Homo sapiens) (UniProt P06401). The experiment in a line: qHTS assay to identify small molecule agonists of the progesterone receptor (PR) signaling pathway (AID 1346784; calls by dose curve; note: nearly all actives have a fitted effect of over 30% in size; note: potency is the fitted concentration of half-maximal effect). A digest of the protocol: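 PR-UAS-bla HEK 293T cells carrying a UAS-driven beta-lactamase reporter were seeded in medium with 2% charcoal-stripped FBS, preincubated 6 hr at 37C, then exposed to compounds in DMSO for 16 hr; agonism was read by LiveBLAzer B/G FRET fluorescence.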
Progesterone receptor (Homo sapiens), sequence (P06401 whole entry, looked up): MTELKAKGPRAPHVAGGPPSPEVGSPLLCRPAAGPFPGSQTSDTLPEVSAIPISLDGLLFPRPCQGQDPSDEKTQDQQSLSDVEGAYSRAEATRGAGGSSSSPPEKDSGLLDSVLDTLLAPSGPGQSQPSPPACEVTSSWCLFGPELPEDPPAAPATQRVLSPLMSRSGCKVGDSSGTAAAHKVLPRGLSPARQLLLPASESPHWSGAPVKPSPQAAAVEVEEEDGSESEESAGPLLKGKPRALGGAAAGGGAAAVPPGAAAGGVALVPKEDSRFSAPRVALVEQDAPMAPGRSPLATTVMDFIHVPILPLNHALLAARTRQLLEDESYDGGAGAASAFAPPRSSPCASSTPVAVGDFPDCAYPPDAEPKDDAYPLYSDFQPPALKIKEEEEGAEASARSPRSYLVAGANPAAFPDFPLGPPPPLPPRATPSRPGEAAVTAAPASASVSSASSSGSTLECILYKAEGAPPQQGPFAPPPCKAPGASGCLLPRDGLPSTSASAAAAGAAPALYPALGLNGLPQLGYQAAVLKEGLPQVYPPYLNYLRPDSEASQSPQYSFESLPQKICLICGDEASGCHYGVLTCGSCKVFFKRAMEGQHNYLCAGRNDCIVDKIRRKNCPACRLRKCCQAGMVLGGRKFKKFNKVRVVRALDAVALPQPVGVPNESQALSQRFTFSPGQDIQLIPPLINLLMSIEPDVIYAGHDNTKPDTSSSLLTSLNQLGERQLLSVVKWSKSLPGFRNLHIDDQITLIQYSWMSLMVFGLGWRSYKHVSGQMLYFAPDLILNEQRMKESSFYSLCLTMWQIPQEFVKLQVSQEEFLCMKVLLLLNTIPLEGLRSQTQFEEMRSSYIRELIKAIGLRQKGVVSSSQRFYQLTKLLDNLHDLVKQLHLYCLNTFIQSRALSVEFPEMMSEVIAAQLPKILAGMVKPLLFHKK

The nature of assay [3]: qHTS assay to identify small molecule antagonists of the progesterone receptor (PR) signaling pathway - cell viability counter screen (AID 1346798). Note: series mostly up to about 92 µM; nearly all actives have a fitted effect of over 50% in size. A digest of the protocol:
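PR-UAS-bla HEK293T cells in medium with 2% charcoal-stripped FBS were treated with compounds plus R5020 for 16 hr at 37C. Cell viability was then read by CellTiter-Glo luminescence after 30 min at room temperature in the same wells.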

Assay [4] can be described thus: qHTS assay to identify small molecule agonists of the progesterone receptor (PR) signaling pathway - cell viability counter screen (AID 1346799; calls by dose curve; note: nearly all actives have a fitted effect of over 45% in size). A digest of the protocol:
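PR-UAS-bla HEK293T cells, 3,000 per well in medium with 2% charcoal-stripped FBS, were preincubated 6 hr at 37C, then exposed to compounds for 16 hr; viability was read as CellTiter-Glo luminescence after 30 min at room temperature.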

The nature of assay [5]: qHTS assay to identify small molecule antagonists of the TGF-beta/Smad signaling pathway - cell viability counter screen (AID 1346824). Note: nearly all actives have a fitted effect of over 50% in size. The method, boiled down: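 Cytotoxicity counter-screen run in the same wells as the beta-lactamase Smad reporter read: CellTiter-Glo luminescence after 30 min at room temperature. HEK 293T SBE-bla cells had 5 hr compound exposure at 37 C with TGF-beta1 (0.25 ng/mL stock).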

Assay [6] is described as follows: qHTS assay to identify small molecule agonists of the TGF-beta/Smad signaling pathway - cell viability counter screen (AID 1346829). Note: top concentration of the series differs between compounds; nearly all actives have a fitted effect of over 45% in size. The method, boiled down: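 SBE-bla HEK 293T cells plated overnight, compound exposure 5 hr at 37 C. Viability read in the same wells by CellTiter-Glo luminescence after 30 min at room temperature, following the beta-lactamase read.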

Assay [7] can be described thus: qHTS assay to identify small molecule agonists of the TGF-beta/Smad signaling pathway (AID 1346859; active = well fitted activation curve with a large enough effect in the signal ratio in the repeat runs, not every such curve was filed as active; the % refers to the signal ratio; note: series mostly up to about 77 µM). The method, boiled down: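 HEK 293T cells stably carrying a beta-lactamase reporter driven by the Smad binding element were seeded overnight, exposed to DMSO-dissolved compounds for 5 hr at 37 C, 5% CO2, then loaded with FRET substrate for 2 hr at room temperature.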

Assay [8] has as its target Thyrotropin-releasing hormone receptor (Homo sapiens) (UniProt P34981). Briefly: qHTS assay to identify small molecule agonists of the thyrotropin-releasing hormone receptor (TRHR) signaling pathway (AID 1346891; calls by dose curve; note: series mostly up to about 58 µM). The method, boiled down: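 TRHR-expressing HEK293 cells were plated 18 h at 37 °C/5% CO2, loaded with calcium dye 2 h at 37 °C, then given compound in DMSO; fluorescence was read kinetically for 3 min at 1 s intervals.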

Assay [9] is described as follows: Human pregnane X receptor (PXR) small molecule agonists, qHTS cell viability counter screen (AID 1346977). Note: nearly all actives have a fitted effect of over 50% in size. A digest of the protocol:
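PXR-Luc HepG2 cells in medium with 5% charcoal-stripped FBS were pre-incubated 5hr, then exposed to compounds for 24hr at 37C. Viability was read in the same wells by CellTiter-Fluor fluorescence, reagent added after 23hr with a 1hr incubation.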

The nature of assay [10]: Caspase-3/7 induction in CHO-K1 cells by small molecules, qHTS cell viability counter screen (AID 1346979). Note: nearly all actives have a fitted effect of over 35% in size. The method, boiled down:
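Wild-type CHO-K1 cells were seeded at 1,500 per well, rested 5hr at 37 C, then exposed to compounds in DMSO. After 16hr, CellTiter-Fluor reagent was added and fluorescence read 1hr later as the viability measure.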

The nature of assay [11]: Caspase-3/7 induction in CHO-K1 cells by small molecules, qHTS assay (AID 1346980). Note: nearly all actives have a fitted effect of over 15% in size. A digest of the protocol:
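Luminescent Caspase-Glo 3/7 read (30min, room temperature) quantified apoptosis induction. Cells were wild-type CHO-K1, treated with compound for 17hr at 37 C and 5% CO2.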

A short description of assay [12]: Caspase-3/7 induction in HepG2 cells by small molecules, qHTS cell viability counter screen (AID 1346981). Note: series mostly up to about 92 µM; nearly all actives have a fitted effect of over 30% in size. A digest of the protocol:
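Fluorescence read-out of live-cell protease activity (CellTiter-Fluor) after 1 hr with reagent. This was measured in the same wells as the caspase-3/7 luminescence, on HepG2 cells exposed to DMSO-dissolved compounds for 16 hr at 37 C.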

The target in assay [13] is Nuclear receptor subfamily 1 group I member 2 (Rattus norvegicus) (UniProt Q9R1A7). The experiment in a line: Rat pregnane X receptor (rPXR) activation by small molecules, qHTS assay (AID 1346983). Note: nearly all actives have a fitted effect of over 20% in size. To be noted: rPXR luciferase reporter cells, One-Glo luminescence, 24 h; stronger effect = higher value. The method, boiled down:
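Luminescent readout (One-Glo luciferase, 30 min room temperature) followed 24 hr compound treatment at 37 C of rPXR cells plated 2,000 per well and preincubated 5hr; qHTS format with compounds delivered in DMSO.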

Assay [14] deals with Cytochrome P450 2D6 (Homo sapiens) (UniProt P10635). The experiment in a line: Cytochrome P450 Family 2 Subfamily D Member 6 (CYP2D6) small molecule antagonists: luciferase reporter qHTS assay (AID 1671196). Note: nearly all actives have a fitted effect of over 50% in size. Note: potency is the fitted concentration of half-maximal effect. The method, boiled down:
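Luminogenic proluciferin substrate, CYP2D6 enzyme; 10 min RT preincubation with compound, NADPH regeneration system added, 1 h RT. Stop/detection reagent, 20 min RT, luminescence read (RLU). Signal proportional to CYP activity.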
For orientation: Reporter assays use an easily measured gene product as a stand-in for the process of interest.

The target in assay [15] is Progesterone receptor (Homo sapiens) (UniProt P06401). The experiment in a line: qHTS assay to identify small molecule antagonists of the progesterone receptor (PR) signaling pathway (AID 1346795; active = well fitted inhibition curve with a large enough effect in the signal ratio in the repeat runs, not every such curve was filed as active; the % refers to the signal ratio). The method, boiled down: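 PR-UAS-bla HEK293T cells carrying a UAS-driven beta-lactamase reporter were plated in medium with 2% charcoal-stripped FBS and rested 6 hr at 37C. Compounds were added with 1 nM R5020 (final) for 16 hr, then FRET substrate loaded 2 hr at room temperature.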

Assay [16] has as its target Thyrotropin-releasing hormone receptor (Homo sapiens) (UniProt P34981). The experiment in a line: qHTS assay to identify small molecule antagonists of the thyrotropin-releasing hormone receptor (TRHR) signaling pathway (AID 1346877; active = well fitted inhibition curve with a large enough effect in the repeat runs, not every such curve was filed as active; note: series mostly up to about 51 µM). A digest of the protocol:
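HEK293/TRHR cells, 18 h, 37 °C; Ca2+ dye 2 h; cpd 5 min RT; TRH 1 nM final; fluorescence read 3 min, 1 s intervals; 15 concs, triplicate.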

Assay [17] in a line: Caspase-3/7 induction in HepG2 cells by small molecules, qHTS assay (AID 1346978). Note: nearly all actives have a fitted effect of over 15% in size. A digest of the protocol: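 Caspase-3/7 induction was measured by Caspase-Glo 3/7 luminescence (30 min, room temperature) after a 17 hr compound exposure of wild-type HepG2 cells seeded at 2,000 per well and pre-incubated 5 hr.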
For assay [18], the target named is Nuclear receptor subfamily 1 group I member 2 (Homo sapiens) (UniProt O75469). The experiment in a line: Human pregnane X receptor (PXR) small molecule agonists, qHTS assay (AID 1346982). Note: nearly all actives have a fitted effect of over 35% in size. A digest of the protocol:
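HepG2 PXR-Luc reporter line, 5% charcoal-stripped FBS; 5 hr pre-incubation, compound (DMSO) 24 hr at 37 C/5% CO2; ONE-Glo 30 min RT; luminescence read-out.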

Assay [19] has the same target. The experiment in a line: CYP3A4 induction through human pregnane X receptor (PXR) by small molecules, qHTS assay (AID 1346984). Note: nearly all actives have a fitted effect of over 40% in size. The method, boiled down:
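HepG2-derived DPX-2 line carrying PXR plus a CYP3A4-promoter luciferase reporter; cells plated 5 hr, compound-exposed 24 hr at 37C. CYP3A4 activity probed with 3uM (final) Luciferin-IPA for 3hr, then luciferase read after One-Glo.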

The target is the same in assay [20]. Briefly: Human pregnane X receptor (PXR) activation by small molecules, qHTS assay (AID 1346985). Note: nearly all actives have a fitted effect of over 40% in size. A digest of the protocol:
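DPX-2 cells (HepG2 co-transfected with a PXR response element and a CYP3A4-promoter luciferase construct) were seeded at 2,000 per well, rested 5 hr at 37C, then exposed to DMSO-dissolved compounds for 24 hr. Activation was read as luciferase luminescence.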

Inconclusive results are not listed. The source holds several records for some structures; these can differ, active in one and inactive in another. Calls of active or inactive are those of the source. Unless noted, calls come from the whole dose curve; as a rule, active = well fitted curve in the direction sought with a large enough effect in the repeat runs; inconclusive = weak or mixed curves; inactive = no such curve, though single readings can be large; an effect the other way counts as inactive or inconclusive.
% is set by controls: 0 for no effect and ±100 for the full control effect.

Nuclear receptor subfamily 1 group I member 2 (Rattus norvegicus), sequence (Q9R1A7 whole entry, looked up): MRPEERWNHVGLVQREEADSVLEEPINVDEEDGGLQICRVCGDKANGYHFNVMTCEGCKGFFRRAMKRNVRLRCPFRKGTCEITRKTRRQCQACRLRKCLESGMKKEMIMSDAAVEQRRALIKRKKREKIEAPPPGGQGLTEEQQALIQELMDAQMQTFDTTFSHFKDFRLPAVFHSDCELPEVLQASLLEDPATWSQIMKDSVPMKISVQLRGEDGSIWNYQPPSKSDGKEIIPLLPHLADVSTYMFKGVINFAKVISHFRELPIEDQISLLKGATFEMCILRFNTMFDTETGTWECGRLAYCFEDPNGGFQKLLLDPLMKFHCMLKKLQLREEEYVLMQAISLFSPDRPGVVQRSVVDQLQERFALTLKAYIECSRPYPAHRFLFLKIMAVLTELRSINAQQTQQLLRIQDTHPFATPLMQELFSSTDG
Thyrotropin-releasing hormone receptor (Homo sapiens), sequence (P34981 whole entry, looked up): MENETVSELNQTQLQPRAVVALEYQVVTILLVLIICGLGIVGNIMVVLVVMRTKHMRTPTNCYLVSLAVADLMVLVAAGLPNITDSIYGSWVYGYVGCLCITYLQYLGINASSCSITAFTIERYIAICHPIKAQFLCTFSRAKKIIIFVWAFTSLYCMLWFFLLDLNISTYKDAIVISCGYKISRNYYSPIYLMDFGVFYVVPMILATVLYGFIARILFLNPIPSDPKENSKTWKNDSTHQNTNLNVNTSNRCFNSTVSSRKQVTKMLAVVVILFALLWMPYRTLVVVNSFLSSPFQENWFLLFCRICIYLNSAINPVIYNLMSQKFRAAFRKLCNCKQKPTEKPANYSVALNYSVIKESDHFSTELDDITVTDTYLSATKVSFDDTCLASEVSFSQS
Nuclear receptor subfamily 1 group I member 2 (Homo sapiens), sequence (O75469 whole entry, looked up): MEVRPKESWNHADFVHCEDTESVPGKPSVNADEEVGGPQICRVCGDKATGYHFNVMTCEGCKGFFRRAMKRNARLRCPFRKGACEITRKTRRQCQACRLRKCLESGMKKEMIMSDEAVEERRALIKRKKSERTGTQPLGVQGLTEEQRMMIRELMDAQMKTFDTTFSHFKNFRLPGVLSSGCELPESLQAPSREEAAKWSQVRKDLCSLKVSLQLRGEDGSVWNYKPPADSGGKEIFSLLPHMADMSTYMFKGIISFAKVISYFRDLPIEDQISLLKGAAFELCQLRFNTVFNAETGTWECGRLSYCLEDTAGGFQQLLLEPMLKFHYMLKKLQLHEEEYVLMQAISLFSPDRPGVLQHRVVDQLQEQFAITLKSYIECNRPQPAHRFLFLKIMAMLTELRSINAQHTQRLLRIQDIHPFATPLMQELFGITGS
Cytochrome P450 2D6 (Homo sapiens), sequence (P10635 whole entry, looked up): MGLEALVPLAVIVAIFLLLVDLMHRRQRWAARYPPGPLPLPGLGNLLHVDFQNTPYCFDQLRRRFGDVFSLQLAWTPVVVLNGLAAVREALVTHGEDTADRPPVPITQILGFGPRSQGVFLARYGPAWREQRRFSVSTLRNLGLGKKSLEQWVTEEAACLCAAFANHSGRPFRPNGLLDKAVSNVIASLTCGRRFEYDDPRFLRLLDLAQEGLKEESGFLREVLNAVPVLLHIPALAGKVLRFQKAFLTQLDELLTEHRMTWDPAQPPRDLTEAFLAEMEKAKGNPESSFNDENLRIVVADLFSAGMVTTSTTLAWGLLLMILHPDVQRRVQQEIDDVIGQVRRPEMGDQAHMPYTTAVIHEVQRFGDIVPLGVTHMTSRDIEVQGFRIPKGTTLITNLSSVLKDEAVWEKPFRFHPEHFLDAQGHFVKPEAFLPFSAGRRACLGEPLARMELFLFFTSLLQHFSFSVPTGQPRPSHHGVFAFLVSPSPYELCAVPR

For `C[C@]12CCC(=O)C=C1CC[C@@H]1[C@@H]2[C@@H](O)C[C@@]2(C)[C@H]1CC[C@]2(O)C(=O)CO`, the Potency result in assay [1], in assay [9], in [10], in assay [12] and in assay [14] was “inactive” each time. For the same compound, the Potency in [2] was 30.9 µM (active). The outcome in assay [3], in assay [4], in [5], in assay [6], in assay [7] and in assay [8] was inactive. In addition, the result in [11] was inactive. The max activation in assay [13] was 9.15% (inactive).
Consider `CC(=O)Oc1ccc(C)cc1`, for which the Potency result in assay [2], in assay [15], in assay [9], in assay [17], in assay [10] and in [12] was “inactive” throughout. In addition, the Potency entry in [18], in [19] and in [14] was “inactive” in each case. Further, the call in assay [3], in [4], in [5], in assay [6], in assay [7] and in [16] was inactive. Further, the compound was classed as inactive in [8], in assay [11] and in assay [20]. In addition, the max activation in assay [13] is -1.62% (inactive).
On to `C[C@]12CC[C@@H]3c4ccc(O)cc4CC[C@H]3[C@@H]1C[C@@H](O)[C@@H]2O`, for which the Potency result in assay [1], in assay [2], in [9], in assay [17], in [10] and in assay [12] was “inactive” in each case. Moreover, the Potency result in [18], in assay [19] and in [14] was “inactive” each time. Further, the call in assay [3], in [5], in [7], in [11] and in assay [20] was inactive. Moreover, in assay [13], the max activation is -0.315% (inactive).
For `C=CCCCCCCCCC(=O)O`, the Potency entry in assay [1], in assay [2], in [15], in assay [9], in assay [17] and in [10] was “inactive” in each case. The Potency entry in assay [12], in assay [18], in [19] and in [14] was “inactive” each time. Also, the result in [5], in [6], in [7], in [16], in [8] and in assay [11] was inactive. In addition, the call in assay [20] was inactive. The max activation in assay [13] is -1.23% (inactive).
As to `Brc1ccc(Br)c(Br)c1`, the Potency result in assay [1], in assay [2], in assay [15], in [9], in assay [17] and in assay [10] was “inactive” each time. For the same compound, the Potency result in assay [12] and in assay [14] was “inactive” in each case. Besides, the call in assay [4], in assay [5], in assay [6], in [7] and in assay [11] was inactive.
On to `CC1(C)OC[C@@H]2O[C@@]3(C(=O)O)OC(C)(C)O[C@H]3[C@@H]2O1`, for which the Potency entry in [1], in assay [2], in [15], in assay [9], in assay [10] and in assay [12] was “inactive” throughout. The Potency entry in [19] and in assay [14] was “inactive” throughout. Moreover, the compound was classed as inactive in assay [4], in [5], in [6], in assay [7], in [8] and in assay [11]. Moreover, the compound was called inactive in [20]. In assay [13], the max activation is -1.74% (inactive).
Consider `Clc1ccccn1`, for which the Potency result in assay [1], in [2], in assay [15], in assay [9], in assay [17] and in assay [10] was “inactive” in each case. Further, the Potency entry in assay [12], in assay [18] and in assay [14] was “inactive” throughout. The call in assay [4], in assay [5], in assay [7], in assay [8] and in assay [11] was inactive.
As to `CN/C(=C\[N+](=O)[O-])NCCSCc1csc(CN(C)C)n1`, the Potency entry in assay [1], in assay [2], in assay [9], in assay [10], in assay [12] and in assay [19] was “inactive” each time. The compound was classed as inactive in assay [4], in assay [5], in assay [6], in [7], in assay [16] and in [8]. Besides, the outcome in assay [11] and in assay [20] was inactive. Also, the max activation in assay [13] is -2.39% (inactive). Also, the Potency in assay [14] was 35.6 µM (active) and inactive.
